According to PubChem BioAssay (NCATS):
Records with an inconclusive call do not appear. Active and inactive are the calls of the source. Unless noted, calls come from the whole dose curve; as a rule, active = well fitted curve in the direction sought with a large enough effect; inconclusive = small, poorly fitted or top-dose-only effect, or another doubt; inactive = no such curve, though single readings can be large; an effect the other way counts as inactive or inconclusive.

How the values were obtained:
[1] = biological target: Cytochrome P450 3A4 (Homo sapiens) (UniProt P08684); assay: qHTS Assay for Inhibitors and Substrates of Cytochrome P450 3A4 (AID 884); note: nearly all actives have a fitted effect of over 50% in size; note: potency is the fitted concentration of half-maximal effect
Procedure, shortened: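 20 nM human CYP3A4 with 25 uM Luciferin-PPXE (at KM) in 200 mM KPO4, preincubated 10 min with compound; NADPH regeneration started a 60 min RT reaction. Luciferin detected by luminescence, normalized to 57 uM ketoconazole as full inhibition.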

[2] = biological target: Cytochrome P450 3A4 (Homo sapiens) (UniProt P08684); assay: qHTS Assay for Activators of Cytochrome P450 3A4 (AID 885); note: nearly all actives have a fitted effect of over 65% in size
Procedure, shortened: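 Signal was normalized against complete inhibition by 57 uM ketoconazole. The reaction used 20nM CYP3A4 with 25uM Luciferin-PPXE, 10-min compound preincubation and a 60-min NADPH-supported step at RT.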

[3] = Confirmation and Secondary Assay for Modulators of Hemoglobin Beta Chain Splicing at IVS2 654 locus (AID 910);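 note: per-well total GFP intensity by laser scanning cytometry after 2-day treatment; % of control where 0% means no effect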
Procedure, shortened: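 HeLa cells stably carrying EGFP interrupted by mutant beta-globin IVS2-654 intron (CMV-driven) were treated with compound for 2 days at 37C; corrected splicing was scored as total peak GFP intensity per well (488 nm excitation, 500-520 nm emission).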

[4] = Confirmation and Secondary Assay for Modulators of Hemoglobin Beta Chain Splicing at IVS2 705 locus (AID 930);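 note: HeLa cells stably expressing the EGFP-705 splicing reporter; GFP fluorescence per well restored by corrected splicing of the IVS2-705 intron in EGFP; % of control where 0% means no effect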
Procedure, shortened: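 First, HeLa EGFP-705 cells are seeded at 500/well in Optimem with 2% FCS and left overnight. Next, compound or DMSO is added for 2 days. Finally wells are laser-scanned and total peak GFP intensity scored.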

[5] = biological target: Rap guanine nucleotide exchange factor 3 (Homo sapiens) (UniProt O95398); assay: Confirmatory qHTS for antagonist of cAMP-regulated guanine nucleotide exchange factor 3 (EPAC1) (AID 1645880); note: nearly all actives have a fitted effect of over 55% in size; note: potency is the fitted concentration of half-maximal effect
Procedure, shortened: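 Nucleotide exchange uses 100 nM EPAC1, 250 nM RAP1B-BODIPY-GDP and 50 uM GDP, with compounds in a concentration-titration series. After 5 min at room temperature, fluorescence (480 nm ex/540 nm em) is read every 5 min for 30 min. Data are normalized to control ATA and DMSO.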

[6] = biological target: Rap guanine nucleotide exchange factor 3 (Homo sapiens) (UniProt O95398); assay: Confirmatory qHTS for agonist of cAMP-regulated guanine nucleotide exchange factor 3 (EPAC1) (AID 1645881);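 note: EPAC1 catalysed release of BODIPY-GDP from Rap1B seen as fluorescence loss; 100% = effect of cAMP agonist control; nearly all actives have a fitted effect of over 75% in size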
[7] = biological target: Rap guanine nucleotide exchange factor 4 (Homo sapiens) (UniProt Q8WZA2); assay: Confirmatory qHTS for agonist of cAMP-regulated guanine nucleotide exchange factor 4 (EPAC2) (AID 1645884);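 note: nucleotide exchange releases bodipy-GDP from Rap1 and this lowers its fluorescence; % is set by controls: 0 for no effect and ±100 for the full control effect; nearly all actives have a fitted effect of over 65% in size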
[8] = biological target: Rap guanine nucleotide exchange factor 4 (Homo sapiens) (UniProt Q8WZA2); assay: Confirmatory qHTS for antagonist of cAMP-regulated guanine nucleotide exchange factor 4 (EPAC2) (AID 1645885); note: nearly all actives have a fitted effect of over 25% in size
[9] = biological target: Rap guanine nucleotide exchange factor 3 (Homo sapiens) (UniProt O95398); assay: Counterscreen qHTS for agonist of cAMP-regulated guanine nucleotide exchange factor 3 (EPAC1) (AID 1645889); note: nearly all actives have a fitted effect of over 40% in size; note: potency is the fitted concentration of half-maximal effect; for activation: % of control where 0% means no effect
Procedure, shortened: (§1)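 Measured: fluorescence of BODIPY-GDP bound to Rap1B, which falls as exchange proceeds. Conditions include 50 uM competing GDP, 5 and 30 min reads, and a later cAMP challenge for antagonist detection.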

[10] = biological target: Ubiquitin carboxyl-terminal hydrolase 1 (Homo sapiens) (UniProt O94782); assay: Inhibitors of USP1/UAF1: Pilot qHTS (AID 504865);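 note: rhodamine fluorescence freed from ubiquitin-rhodamine substrate followed over time; top concentration of the series differs between compounds; % is set by controls: 0 for no effect and ±100 for the full control effect; nearly all actives have a fitted effect of over 35% in size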
Procedure, shortened: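 1nM USP1/UAF1 + cpd, 15 min RT; start w/ Ub-Rho 150nM final; kinetic FL 480/540 nm, 6 reads q60 s. Buffer 50mM HEPES pH 7.8, 0.5mM EDTA, 1mM TCEP, 0.01% Tween-20, 0.1 mg/ml BSA.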

[11] = biological target: Rap guanine nucleotide exchange factor 3 (Homo sapiens) (UniProt O95398); assay: Counterscreen qHTS for antagonist of cAMP-regulated guanine nucleotide exchange factor 3 (EPAC1) (AID 1645888);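 note: fluorescence loss as bound BODIPY-GDP is released from Rap1B; % of control where 0% means no effect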
Procedure, shortened: as §1

[12] = qHTS for Inhibitors of Ubiquitin-specific Protease USP2a Using CHOP2 as the Reporter: K633 Counterscreen (AID 652168); note: % of control where 0% means no effect
Procedure, shortened: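 Cell-free interference counterscreen without USP2a: compounds pinned into enzyme-free buffer (20 mM Tris pH 8, 2 mM beta-mercaptoethanol, 0.05% Chaps), then DiUb K48-4IQF substrate added (100 nM stock); fluorescence read kinetically, Ex 525/Em 598.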

[13] = biological target: Ubiquitin carboxyl-terminal hydrolase 2 (Homo sapiens) (UniProt O75604); assay: qHTS for Inhibitors of Ubiquitin-specific Protease USP2a Using CHOP2 as the Reporter: K484 Substrate (AID 652173); details: USP2 cleavage of DiUb K48 IQF substrate, fluorescence;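 note: cleavage of internally quenched K48 di-ubiquitin substrate measured as rising fluorescence over time; potency is the fitted concentration of half-maximal effect; nearly all actives have a fitted effect of over 70% in size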
Procedure, shortened: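 USP2 (dispensed at 5 nM) was pinned with compounds, then DiUb K48 internally quenched fluorescent substrate (dispensed at 100 nM) was added. The buffer was 20 mM Tris pH 8, 2 mM beta-mercaptoethanol and 0.05% CHAPS. Cleavage was read kinetically as rising fluorescence, Ex 525/Em 598.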

[14] = AP1 Signaling Pathway (AID 357; active = well fitted curve in either direction with a large enough effect, not every such curve was filed as active;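 note: ME-180 reporter cells stimulated with EGF at its EC50 level; % is set by controls: 0 for no effect and ±100 for the full control effect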)
Procedure, shortened: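 Modulation of EGF-driven AP-1 transcription was assessed with a beta-lactamase reporter in ME-180 cells. Compound and EC50 EGF were co-incubated 5 hours at 37 °C before 2.5-hour CCF4 loading at room temperature and dual-emission reading.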

[15] = biological target: Cytochrome P450 1A2 (Homo sapiens) (UniProt P05177); assay: p450-cyp1a2 (AID 410; calls by dose curve;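 note: -100% = full effect of reference inhibitor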)
Procedure, shortened: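 Human CYP1A2 (20nM) demethylated Luciferin-ME at its Km (100uM) in 100mM KPO4. After 10 min compound preincubation, NADPH regeneration ran the reaction 60 min at room temperature. Luciferin was read by luminescence, normalized to 57 uM furafylline.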

[16] = Stat Signaling Pathway (AID 446; active = well fitted curve in either direction with a large enough effect, not every such curve was filed as active;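 note: ME-180 cervical cancer cells given 40 pM IL-6 alongside compound; SIE-controlled beta-lactamase reporter measured as 460/530 nm FRET emission ratio; % is set by controls: 0 for no effect and ±100 for the full control effect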)
Procedure, shortened: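 Reporter line: ME-180 cervical carcinoma, SIE-beta-lactamase. Treatment: compound with 40 pM IL-6, 5 hrs, 37 C, in low-serum OPTI-MEM with 10 mM HEPES pH 7.3. Detection: 460/530 nm fluorescence.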

[17] = biological target: Glucocorticoid receptor (Homo sapiens) (UniProt P04150); assay: GR-GFP Redistribution (AID 450;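 active = compounds whose dose series gives a full or clear partial fitted curve of increased nuclear translocation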; note: potency is the fitted concentration of half-maximal effect); details: U2OS GR-GFP nuclear translocation, laser cytometry, 2 h
[18] = biological target: Glucocorticoid receptor (Homo sapiens) (UniProt P04150); assay: GR-EFC Redistribution (AID 451; calls by dose curve; note: potency is the fitted concentration of half-maximal effect); details: CHO-K1 GR-EFC translocation, beta-gal luminescence, 2 h
Procedure, shortened: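 CHO-K1 cells stably expressing nuclear-localized β-gal enzyme acceptor and GR fused C-terminally to the enzyme donor fragment; ligand-driven nuclear translocation restores β-gal by complementation. Compounds titrated up to 46 uM final, 2 h at 37 °C; luminescence read.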

[19] = biological target: Mitogen-activated protein kinase 10 (Mus musculus) (UniProt Q61831); assay: JNK3 AlphaScreen Assay (AID 530; active = well fitted curve in either direction with a large enough effect, not every such curve was filed as active;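 note: kinase came from lysate of stimulated human HepG2 cells; signal reports phosphorylation of biotinylated GST-cJun 1-79 at Ser73 with 10 µM ATP; % is set by controls: 0 for no effect and ±100 for the full control effect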)
Procedure, shortened: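 JNK3 came from HepG2 lysates pre-activated with IL-1beta and TNF-alpha and phosphorylated biotinylated GST-cJun (1-79) at 10 uM ATP, pH 7.6, room temperature. Compounds were titrated. AlphaScreen signal used anti-phospho-cJun (Ser73) antibody.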

[20] = biological target: 3',5'-cyclic-AMP phosphodiesterase 4B (Homo sapiens) (UniProt Q07343); assay: qHTS Assay for Inhibitors of PDE-IV (AID 607; active = well fitted activation curve with a large enough effect in the main read-out, with a control signal flat, not every such curve was filed as active; note: % of control where 0% means no effect)
Procedure, shortened: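 Cell-based read-out of cAMP via a modified cyclic nucleotide-gated channel and membrane potential dye (535/590 nm) in HEK293 cells expressing PDE4 endogenously. Compounds tested up to 22.9 uM final; 100 uM RO 20-1724 reference.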

[21] = biological target: Luciferin 4-monooxygenase (Photinus pyralis) (UniProt P08659); assay: Biochemical firefly luciferase enzyme assay for NPC (AID 624030);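 note: purified P. pyralis luciferase at 10 nM with luciferin and ATP substrate; 0% = DMSO and -100% = full luciferase inhibition by PTC124 control; nearly all actives have a fitted effect of over 70% in size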
Procedure, shortened: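 Counter-screen for direct inhibition of the luciferase enzyme by approved-drug library compounds, run at 10 nM enzyme in 50 mM Tris acetate (final). Luminescence was read within 5 min of enzyme-buffer addition and normalized to PTC124 versus DMSO (0%).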

[22] = NFAT Signaling Pathway (AID 444; active = well fitted curve in either direction with a large enough effect, not every such curve was filed as active;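 note: carbachol stimulus at about its EC50 of 1 µM final; % is set by controls: 0 for no effect and ±100 for the full control effect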); details: Jurkat NFAT-bla M1, carbachol, beta-lactamase ratio, 5 h; at 17.2 µM (top of the series) unless noted
Procedure, shortened: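 Jurkat cells carrying an NFAT-driven β-lactamase reporter and co-transfected muscarinic M1 receptor were treated with compound plus carbachol (1 uM final, an EC50 level) for 5 h at 37 °C. CCF4 loading followed for 1 h at RT; 460/530 nm ratio gave %activity.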

Rap guanine nucleotide exchange factor 3 (Homo sapiens), sequence (O95398 whole entry, looked up): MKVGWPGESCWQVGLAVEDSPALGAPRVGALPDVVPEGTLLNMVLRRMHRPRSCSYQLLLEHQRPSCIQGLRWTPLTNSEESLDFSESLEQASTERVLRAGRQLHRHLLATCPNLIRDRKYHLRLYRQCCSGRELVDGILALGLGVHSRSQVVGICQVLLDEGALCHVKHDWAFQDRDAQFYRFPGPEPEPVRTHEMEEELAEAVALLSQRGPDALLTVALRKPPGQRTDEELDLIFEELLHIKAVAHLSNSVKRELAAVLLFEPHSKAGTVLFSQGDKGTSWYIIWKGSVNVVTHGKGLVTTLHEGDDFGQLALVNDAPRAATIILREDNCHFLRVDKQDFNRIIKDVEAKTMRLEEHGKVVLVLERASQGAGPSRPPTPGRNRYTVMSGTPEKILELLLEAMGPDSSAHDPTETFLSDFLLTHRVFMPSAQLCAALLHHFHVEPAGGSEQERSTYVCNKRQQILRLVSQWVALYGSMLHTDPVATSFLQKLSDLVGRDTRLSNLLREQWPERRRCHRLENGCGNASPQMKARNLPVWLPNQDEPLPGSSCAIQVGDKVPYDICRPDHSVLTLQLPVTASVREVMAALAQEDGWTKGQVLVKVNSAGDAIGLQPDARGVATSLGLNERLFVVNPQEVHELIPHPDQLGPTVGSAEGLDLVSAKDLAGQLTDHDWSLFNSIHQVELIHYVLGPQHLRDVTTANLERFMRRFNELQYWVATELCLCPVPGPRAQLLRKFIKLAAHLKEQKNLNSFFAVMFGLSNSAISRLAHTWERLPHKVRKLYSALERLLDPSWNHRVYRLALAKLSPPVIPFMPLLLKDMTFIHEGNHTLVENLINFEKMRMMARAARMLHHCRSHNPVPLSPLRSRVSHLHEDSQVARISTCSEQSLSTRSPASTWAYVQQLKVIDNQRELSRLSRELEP
Glucocorticoid receptor (Homo sapiens), sequence (P04150 whole entry, looked up, the tested form may be a part): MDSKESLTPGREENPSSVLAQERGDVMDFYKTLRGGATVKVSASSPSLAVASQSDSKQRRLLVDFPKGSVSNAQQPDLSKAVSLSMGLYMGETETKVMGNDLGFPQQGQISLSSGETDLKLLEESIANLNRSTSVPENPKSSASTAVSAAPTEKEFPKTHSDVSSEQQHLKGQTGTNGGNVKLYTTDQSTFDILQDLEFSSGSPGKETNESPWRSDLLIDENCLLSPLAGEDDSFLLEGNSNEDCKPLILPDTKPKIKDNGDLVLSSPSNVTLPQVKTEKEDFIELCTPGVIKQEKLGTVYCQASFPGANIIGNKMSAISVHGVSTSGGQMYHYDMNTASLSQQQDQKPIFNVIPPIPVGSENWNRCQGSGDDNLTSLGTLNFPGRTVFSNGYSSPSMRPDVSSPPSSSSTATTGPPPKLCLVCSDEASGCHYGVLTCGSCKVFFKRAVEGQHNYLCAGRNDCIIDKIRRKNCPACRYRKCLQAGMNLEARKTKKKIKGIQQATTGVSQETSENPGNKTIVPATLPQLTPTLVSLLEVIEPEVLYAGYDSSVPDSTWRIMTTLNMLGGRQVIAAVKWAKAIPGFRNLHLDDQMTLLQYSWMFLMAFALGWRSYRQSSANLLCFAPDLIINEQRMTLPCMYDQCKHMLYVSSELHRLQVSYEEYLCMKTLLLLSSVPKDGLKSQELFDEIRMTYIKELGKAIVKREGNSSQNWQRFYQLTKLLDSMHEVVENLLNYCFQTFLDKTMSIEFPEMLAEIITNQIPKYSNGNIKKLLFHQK
Cytochrome P450 3A4 (Homo sapiens), sequence (P08684 whole entry, looked up): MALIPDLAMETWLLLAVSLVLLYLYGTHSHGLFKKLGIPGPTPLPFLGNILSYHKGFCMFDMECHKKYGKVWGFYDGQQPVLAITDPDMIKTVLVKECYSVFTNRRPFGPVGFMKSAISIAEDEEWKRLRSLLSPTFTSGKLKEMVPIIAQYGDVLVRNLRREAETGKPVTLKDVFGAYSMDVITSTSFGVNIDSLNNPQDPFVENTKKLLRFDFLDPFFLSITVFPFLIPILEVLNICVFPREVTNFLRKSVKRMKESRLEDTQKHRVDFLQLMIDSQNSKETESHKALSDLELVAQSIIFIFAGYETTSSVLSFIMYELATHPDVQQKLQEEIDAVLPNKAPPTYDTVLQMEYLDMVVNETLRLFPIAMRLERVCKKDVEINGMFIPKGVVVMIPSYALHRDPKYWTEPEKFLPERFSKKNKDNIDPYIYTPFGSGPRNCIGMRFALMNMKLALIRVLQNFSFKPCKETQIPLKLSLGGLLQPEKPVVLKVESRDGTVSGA
Rap guanine nucleotide exchange factor 4 (Homo sapiens), sequence (Q8WZA2 whole entry, looked up): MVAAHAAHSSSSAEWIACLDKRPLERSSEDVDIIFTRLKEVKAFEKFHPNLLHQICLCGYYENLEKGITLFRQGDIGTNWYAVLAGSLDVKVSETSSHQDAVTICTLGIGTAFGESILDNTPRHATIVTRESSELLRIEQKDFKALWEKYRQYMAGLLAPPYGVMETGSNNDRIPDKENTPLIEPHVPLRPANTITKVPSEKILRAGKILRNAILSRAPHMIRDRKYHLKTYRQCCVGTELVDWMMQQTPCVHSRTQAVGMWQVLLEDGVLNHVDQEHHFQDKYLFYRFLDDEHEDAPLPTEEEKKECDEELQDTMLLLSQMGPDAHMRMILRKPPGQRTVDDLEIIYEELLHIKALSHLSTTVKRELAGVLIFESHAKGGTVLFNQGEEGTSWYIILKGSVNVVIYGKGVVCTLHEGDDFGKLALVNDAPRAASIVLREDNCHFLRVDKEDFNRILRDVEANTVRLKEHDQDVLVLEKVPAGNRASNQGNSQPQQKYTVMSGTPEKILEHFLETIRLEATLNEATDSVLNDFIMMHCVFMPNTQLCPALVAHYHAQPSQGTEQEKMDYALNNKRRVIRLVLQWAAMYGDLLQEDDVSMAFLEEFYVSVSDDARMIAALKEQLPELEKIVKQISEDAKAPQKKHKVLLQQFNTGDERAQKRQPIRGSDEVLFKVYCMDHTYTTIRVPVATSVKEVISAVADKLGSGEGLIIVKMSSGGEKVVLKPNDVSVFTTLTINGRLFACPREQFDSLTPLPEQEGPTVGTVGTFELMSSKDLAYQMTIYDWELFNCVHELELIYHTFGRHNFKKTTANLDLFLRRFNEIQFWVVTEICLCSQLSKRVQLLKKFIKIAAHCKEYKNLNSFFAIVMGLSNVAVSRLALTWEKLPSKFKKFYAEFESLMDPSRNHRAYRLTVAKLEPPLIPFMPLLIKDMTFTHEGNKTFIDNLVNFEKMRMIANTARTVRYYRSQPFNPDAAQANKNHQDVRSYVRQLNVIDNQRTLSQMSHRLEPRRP
Ubiquitin carboxyl-terminal hydrolase 1 (Homo sapiens), sequence (O94782 whole entry, looked up): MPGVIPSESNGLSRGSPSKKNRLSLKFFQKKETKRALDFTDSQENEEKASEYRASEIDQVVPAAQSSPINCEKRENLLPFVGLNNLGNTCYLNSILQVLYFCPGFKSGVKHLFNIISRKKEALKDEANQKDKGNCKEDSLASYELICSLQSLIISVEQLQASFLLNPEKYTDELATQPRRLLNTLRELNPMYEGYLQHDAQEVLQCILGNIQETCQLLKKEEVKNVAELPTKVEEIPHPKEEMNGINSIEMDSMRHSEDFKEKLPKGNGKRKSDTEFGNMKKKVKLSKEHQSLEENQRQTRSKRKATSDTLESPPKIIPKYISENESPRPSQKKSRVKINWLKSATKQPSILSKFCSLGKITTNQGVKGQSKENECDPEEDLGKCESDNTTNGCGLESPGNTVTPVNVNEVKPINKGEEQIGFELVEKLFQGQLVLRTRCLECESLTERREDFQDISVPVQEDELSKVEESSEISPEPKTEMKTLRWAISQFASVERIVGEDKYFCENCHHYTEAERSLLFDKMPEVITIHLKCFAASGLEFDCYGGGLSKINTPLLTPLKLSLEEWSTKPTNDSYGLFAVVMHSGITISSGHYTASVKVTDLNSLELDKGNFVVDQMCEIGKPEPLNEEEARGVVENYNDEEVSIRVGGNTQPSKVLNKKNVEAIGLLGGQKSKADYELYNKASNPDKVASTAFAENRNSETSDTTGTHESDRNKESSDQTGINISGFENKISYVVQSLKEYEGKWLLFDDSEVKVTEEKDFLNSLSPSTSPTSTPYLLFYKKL
3',5'-cyclic-AMP phosphodiesterase 4B (Homo sapiens), sequence (Q07343 whole entry, looked up): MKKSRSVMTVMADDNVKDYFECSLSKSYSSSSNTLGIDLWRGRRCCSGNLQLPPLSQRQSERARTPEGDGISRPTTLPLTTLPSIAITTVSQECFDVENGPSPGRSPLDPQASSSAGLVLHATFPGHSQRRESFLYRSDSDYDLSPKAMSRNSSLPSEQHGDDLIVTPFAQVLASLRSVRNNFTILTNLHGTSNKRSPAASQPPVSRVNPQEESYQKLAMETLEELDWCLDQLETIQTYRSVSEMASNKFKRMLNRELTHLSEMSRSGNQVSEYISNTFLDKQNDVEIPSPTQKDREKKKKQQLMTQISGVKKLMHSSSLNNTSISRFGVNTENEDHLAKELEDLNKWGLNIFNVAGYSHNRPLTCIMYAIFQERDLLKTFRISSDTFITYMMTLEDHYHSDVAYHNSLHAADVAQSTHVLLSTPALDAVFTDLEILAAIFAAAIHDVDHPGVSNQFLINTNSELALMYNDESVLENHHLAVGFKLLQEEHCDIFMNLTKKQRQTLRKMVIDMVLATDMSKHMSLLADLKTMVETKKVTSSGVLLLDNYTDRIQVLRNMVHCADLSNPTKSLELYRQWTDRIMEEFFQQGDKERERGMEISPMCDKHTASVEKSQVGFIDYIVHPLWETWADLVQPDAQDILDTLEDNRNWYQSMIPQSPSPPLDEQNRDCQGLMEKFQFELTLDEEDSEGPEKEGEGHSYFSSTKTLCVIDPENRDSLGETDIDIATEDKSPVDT

CCC(C)C(=O)OC1C2CC3=C4CC(=O)OC(c5ccoc5)[C@]4(C)CCC3[C@@](C)(C2=O)C(CC(=O)OC)C1(C)C (some centres not stated)
active: Potency [1] 6.31 µM
inactive: Potency [2] | Potency [3] | Potency [4]

CCCc1nn2c(=O)cc(COC(=O)c3cccc(NC(=O)CCc4ccccc4)c3)nc2s1
inactive: Potency [5] | Potency [6] | Potency [7] | Potency [8] | Potency [9]

COc1ccc2c(=O)c(CC(=O)O)coc2c1
inactive: Potency [1] | Potency [3] | Potency [4] | Potency [10]

COc1cc(OC)nc(Oc2cccc(Cl)c2C)n1
inactive: Potency [5] | Potency [6] | Potency [7] | Potency [8] | Potency [9]

Cc1cccc(NC(=O)c2sc3nc(-c4cc5ccc(O)cc5oc4=O)[nH]c(=O)c3c2C)c1
active: Potency [9] 50.1 µM
inactive: Potency [5] | Potency [11]

Cc1cc(F)ccc1S(=O)(=O)Nc1cnccc1C(=O)Nc1nc(-c2ccccc2)cs1
active: Potency [13] 0.968 µM
inactive: outcome [12]

O=C(Nc1cc(-c2ccccc2)sc1C(=O)O)c1cccc(F)c1
active: Potency [5] 47.8 µM
inactive: Potency [6] | Potency [7] | Potency [8] | Potency [9]

COc1ccc(-c2oc3c(CC=C(C)C)c(O[C@H]4OC(CO)C(O)C(O)C4O)cc(O)c3c(=O)c2O[C@@H]2OC(C)C(O)C(O)C2O)cc1 (some centres not stated)
inactive: Potency [1] | Potency [3] | Potency [4] | Potency [10]

COc1cccc(C(NC(C)=O)c2nc(-c3csc4ccccc34)cs2)c1 (configuration not stated)
inactive: Potency [5] | Potency [6] | activation [7] 1.45% [at 17.1 µM, percent relative to cAMP agonist control] | Potency [8] | activation [9] 29.4% [at 30.8 µM]

CN(C)c1ccc(C(O)c2cc3ccccc3s2)cc1 (configuration not stated)
inactive: Potency [5] | Potency [6] | Potency [7] | Potency [8] | Potency [9]

C[C@@H]1C[C@H](OC(=O)[C@@H](O)c2ccccc2)CC(C)(C)N1C
inactive: outcome [14] | Potency [15] | outcome [16] | Potency [17] > 20.6 µM | Potency [18] > 20.6 µM | Potency [19] | outcome [20] | Potency [21]

N[C@H](Cc1cc(I)c(Oc2cc(I)c(O)c(I)c2)c(I)c1)C(=O)O
inactive: outcome [14] | activity change, negative = inhibition [22] -8.92% | outcome [16] | Potency [17] > 20.6 µM | Potency [18] > 20.6 µM | Potency [19] | outcome [20] | Potency [10]

CC(NC(=O)c1sc2ncccc2c1-n1cccc1)c1ccccc1 (configuration not stated)
inactive: Potency [6] | Potency [7] | Potency [8] | Potency [11]
